Results filed as inconclusive are left out. A number with no mark means an inactive call. Activity calls are given as the source filed them. Unless noted, the call rests on the fitted dose curve; in most records, active means well fitted curve in the direction sought with a large enough effect in the repeat runs; inconclusive means weak or mixed curves; inactive means no such curve, though single readings can be large; an effect the other way counts as inactive or inconclusive.

The nature of experiment [1]: qHTS assay to identify small molecule antagonists of the peroxisome proliferator-activated receptor delta (PPARd) signaling pathway - cell viability counter screen (AID 743213). Further: nearly all actives have a fitted effect of over 50% in size. Put shortly: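 Same-well viability: cells pre-incubated 5 h, dosed with compound plus 300 nM L165041, kept 17 h at 37 C, FRET substrate 2 h RT, then CellTiter-Glo 30 min RT and luminescence.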

The target of experiment [2] is Bile acid receptor (Homo sapiens) (UniProt Q96RI1). Description: qHTS assay to identify small molecule antagonists of the farnesoid-X-receptor (FXR) signaling pathway (AID 743217; active means well fitted inhibition curve with a large enough effect in the signal ratio in the repeat runs, not every such curve was filed as active; the % refers to the signal ratio). Summed up:
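Antagonist mode against 50 uM (final) chenodeoxycholic acid stimulation in FXR-bla HEK 293T cells, 16 h at 37 °C. Inhibition detected as reduced beta-lactamase activity via LiveBLAzer B/G FRET fluorescence after 2 h at room temperature.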
A general note: Quantitative high-throughput screening tests each substance at several concentrations.

Experiment [3] can be described thus: qHTS assay to identify small molecule agonists of the farnesoid-X-receptor (FXR) signaling pathway - cell viability counter screen (AID 743218). Further: nearly all actives have a fitted effect of over 45% in size. Further: potency means the concentration at half of the fitted maximal effect. Summed up: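 Cytotoxicity counter-screen run in parallel, same wells: FXR-UAS-bla HEK 293T cells dosed 16 h at 37 C, viability read by CellTiter-Glo luminescence after 30 min at room temperature.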
A short description of experiment [4]: qHTS assay to identify small molecule antagonists of the farnesoid-X-receptor (FXR) signaling pathway - cell viability counter screen (AID 743221; active means well fitted cell-killing curve with a large enough effect in the repeat runs, not every such curve was filed as active; further: nearly all actives have a fitted effect of over 50% in size; further: potency means the concentration at half of the fitted maximal effect). Summed up: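 In GeneBLAzer FXR-UAS-bla HEK 293T cells stimulated with 50 uM chenodeoxycholic acid (final), compounds acted for 16 h at 37 C. Viability was assessed afterwards by CellTiter-Glo luminescence.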
Experiment [5] addresses Vitamin D3 receptor (Homo sapiens) (UniProt P11473). Description: qHTS assay to identify small molecule antagonists of the vitamin D receptor (VDR) signaling pathway (AID 743223; active means well fitted inhibition curve with a large enough effect in the signal ratio in the repeat runs, not every such curve was filed as active; the % refers to the signal ratio). Put shortly:
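Agonist 1alpha,25-dihydroxyvitamin D3 (3 nM in well) was added with each compound to VDR-bla cells preincubated 4 h. Cells stood 16 h at 37C, then FRET substrate 2 h at room temperature; fluorescence intensity recorded.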

Experiment [6] can be described thus: qHTS assay to identify small molecule agonists of the vitamin D receptor (VDR) signaling pathway - cell viability counter screen (AID 743224). Further: series mostly up to about 63 µM; nearly all actives have a fitted effect of over 50% in size. Put shortly: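 Viability is measured in the same wells as the VDR-bla reporter assay: after 16 h compound treatment and 2 h substrate loading, CellTiter-Glo is added and luminescence read 30 min later.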
Experiment [7] can be described thus: qHTS assay to identify small molecule antagonists of the vitamin D receptor (VDR) signaling pathway - cell viability counter screen (AID 743225). Further: nearly all actives have a fitted effect of over 50% in size. Further: potency means the concentration at half of the fitted maximal effect. Put shortly: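 Luminescent cell viability (CellTiter-Glo) in VDR-bla HEK 293T cells after 16 h compound exposure at 37C in the presence of 3 nM final 1-alpha,25-dihydroxy vitamin D3.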
Experiment [8] can be described thus: qHTS assay to identify small molecule agonists of the NFkB signaling pathway - cell viability counter screen (AID 1159515; calls by dose curve; further: nearly all actives have a fitted effect of over 55% in size; further: potency means the concentration at half of the fitted maximal effect). Summed up:
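Multiplexed viability readout: after the 5 hr compound exposure and 1.5 hr FRET substrate step, CellTiter-Glo reagent went into the same NFkB-bla ME-180 wells; ATP luminescence was measured after 30 min at room temperature.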

Experiment [9] in a line: qHTS assay to identify small molecule agonists of the endoplasmic reticulum stress response signaling pathway (AID 1159516; active means well fitted activation curve with a large enough effect in the signal ratio in the repeat runs, not every such curve was filed as active; the % refers to the signal ratio; further: potency means the concentration at half of the fitted maximal effect). Put shortly:
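Tox21 10K library screened in quantitative HTS format on ESRE-bla HeLa cells, a beta-lactamase reporter under ER stress response element control; 5 hr treatment, FRET read.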

Experiment [10] is described as follows: qHTS assay to identify small molecule antagonists of the retinoid-related orphan receptor gamma (ROR-gamma) signaling pathway - cell viability counter screen (AID 1159520). Further: nearly all actives have a fitted effect of over 50% in size. Further: potency means the concentration at half of the fitted maximal effect. Summed up: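 Tet-on ROR gamma CHO cells (1,000/well) were plated 4 hr, given compounds in DMSO for 2 hr at 37 C, then induced with 1 uM final doxycycline for 16 hr. Viability was read as ATP by CellTiter-Glo luminescence after 30 min.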

A short description of experiment [11]: qHTS assay to identify small molecule agonists of the AP-1 signaling pathway (AID 1159526; calls by dose curve).
The nature of experiment [12]: qHTS assay to identify small molecule agonists of the peroxisome proliferator-activated receptor delta (PPARd) signaling pathway - cell viability counter screen (AID 743211). Further: nearly all actives have a fitted effect of over 55% in size. Further: potency means the concentration at half of the fitted maximal effect. Put shortly:
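Luminescent ATP viability assay (CellTiter-Glo, 30 min RT) in UAS-bla HEK293H cells carrying the PPAR delta reporter construct, 3000 cells/well, after a 17 h compound treatment at 37 C.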

The target of experiment [13] is Peroxisome proliferator-activated receptor delta (Homo sapiens) (UniProt Q03181). Description: qHTS assay to identify small molecule agonists of the peroxisome proliferator-activated receptor delta (PPARd) signaling pathway (AID 743212; calls by dose curve). Put shortly: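 A PPARd-bla HEK293H line with beta-lactamase under an Upstream Activator Sequence is treated with compounds at 37 C. Substrate loading for 2 h at room temperature precedes the fluorescence measurement.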
Peroxisome proliferator-activated receptor delta (Homo sapiens), sequence (Q03181 whole entry, looked up): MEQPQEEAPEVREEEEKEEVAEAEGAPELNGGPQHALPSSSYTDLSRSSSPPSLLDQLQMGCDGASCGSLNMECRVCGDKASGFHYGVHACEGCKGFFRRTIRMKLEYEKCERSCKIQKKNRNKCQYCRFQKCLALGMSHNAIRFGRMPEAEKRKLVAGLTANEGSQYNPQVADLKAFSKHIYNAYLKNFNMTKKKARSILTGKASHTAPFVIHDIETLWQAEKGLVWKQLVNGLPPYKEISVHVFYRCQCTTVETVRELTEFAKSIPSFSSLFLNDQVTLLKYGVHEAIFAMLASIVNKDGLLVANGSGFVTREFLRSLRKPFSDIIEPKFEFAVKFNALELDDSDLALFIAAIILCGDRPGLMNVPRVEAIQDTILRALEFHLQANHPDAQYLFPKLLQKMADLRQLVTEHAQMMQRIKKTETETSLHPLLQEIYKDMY

For experiment [14], the target named is Vitamin D3 receptor (Homo sapiens) (UniProt P11473). Description: qHTS assay to identify small molecule agonists of the vitamin D receptor (VDR) signaling pathway (AID 743222; calls by dose curve). Summed up:
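Quantitative HTS agonist-mode screen: compounds in DMSO were pin-transferred onto VDR-bla cells and incubated 16 h at 37C, 5% CO2. Reporter activity was detected with LiveBLAzer B/G FRET substrate after 2 h at room temperature.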

Experiment [15] in a line: qHTS assay to identify small molecule agonists of the AP-1 signaling pathway - cell viability counter screen (AID 1159525; calls by dose curve; further: nearly all actives have a fitted effect of over 55% in size). Summed up:
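ME-180 AP-1-bla, 2500 cells/well, Opti-MEM + 0.5% dialyzed FBS; overnight 37 °C; cpd 15-pt titration, 5 h 37 °C; CellTiter-Glo 30 min RT; luminescence read; normalised to TOAB and DMSO controls.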

For experiment [16], the target named is Peroxisome proliferator-activated receptor delta (Homo sapiens) (UniProt Q03181). Description: qHTS assay to identify small molecule antagonists of the peroxisome proliferator-activated receptor delta (PPARd) signaling pathway (AID 743215; active means well fitted inhibition curve with a large enough effect in the signal ratio in the repeat runs, not every such curve was filed as active; the % refers to the signal ratio;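 further: cells stimulated with agonist L165041 at 300 nM final during compound exposure; series mostly up to about 62 µM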). Summed up:
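Inhibition of L165041-driven (300 nM final) PPARd signaling is scored in HEK293H UAS-bla cells. Exposure lasts 17 h at 37 C; beta-lactamase activity is then read by FRET substrate fluorescence after 2 h at room temperature.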

The target of experiment [17] is Bile acid receptor (Homo sapiens) (UniProt Q96RI1). Description: qHTS assay to identify small molecule agonists of the farnesoid-X-receptor (FXR) signaling pathway (AID 743220; active means well fitted activation curve with a large enough effect in the signal ratio in the repeat runs, not every such curve was filed as active; the % refers to the signal ratio). Summed up: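 Beta-lactamase reporter under UAS control in GeneBLAzer FXR HEK 293T cells (5000/well) measured with LiveBLAzer FRET substrate after 2 h at room temperature. Compound exposure lasted 16 h at 37C.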
Bile acid receptor (Homo sapiens), sequence (Q96RI1 whole entry, looked up): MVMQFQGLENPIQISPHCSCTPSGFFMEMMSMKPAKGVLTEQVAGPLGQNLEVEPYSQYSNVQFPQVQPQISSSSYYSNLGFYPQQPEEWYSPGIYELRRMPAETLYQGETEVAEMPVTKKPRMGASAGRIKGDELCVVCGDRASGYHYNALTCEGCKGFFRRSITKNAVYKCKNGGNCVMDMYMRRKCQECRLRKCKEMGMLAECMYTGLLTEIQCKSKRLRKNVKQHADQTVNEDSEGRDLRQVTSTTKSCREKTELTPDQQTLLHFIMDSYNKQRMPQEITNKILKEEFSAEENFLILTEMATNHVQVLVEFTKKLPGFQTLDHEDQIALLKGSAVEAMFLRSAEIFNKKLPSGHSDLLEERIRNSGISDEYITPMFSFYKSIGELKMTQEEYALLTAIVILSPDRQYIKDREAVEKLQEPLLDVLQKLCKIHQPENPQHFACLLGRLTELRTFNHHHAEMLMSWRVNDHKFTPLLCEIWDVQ

For experiment [18], the target named is Nuclear receptor ROR-gamma (Homo sapiens) (UniProt P51449). Briefly: qHTS assay to identify small molecule antagonists of the retinoid-related orphan receptor gamma (ROR-gamma) signaling pathway (AID 1159521; further: nearly all actives have a fitted effect of over 50% in size; further: potency means the concentration at half of the fitted maximal effect). Put shortly:
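CHO cells expressing RORγ under a TET-on promoter, luciferase under RORE control. Dox 1 uM final, 16 h; compounds added 2 h prior. Luminescence decrease measured.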

Experiment [19] in a line: qHTS assay to identify small molecule agonists of the endoplasmic reticulum stress response signaling pathway - cell viability counter screen (AID 1159517; calls by dose curve). Put shortly: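 CellTiter-Glo was added to wells already read for beta-lactamase FRET, and luminescence was recorded 30 min later. Cells: ESRE-bla HeLa, 1,500 per well, compound exposure 5 hr at 37 C.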

Vitamin D3 receptor (Homo sapiens), sequence (P11473 whole entry, looked up): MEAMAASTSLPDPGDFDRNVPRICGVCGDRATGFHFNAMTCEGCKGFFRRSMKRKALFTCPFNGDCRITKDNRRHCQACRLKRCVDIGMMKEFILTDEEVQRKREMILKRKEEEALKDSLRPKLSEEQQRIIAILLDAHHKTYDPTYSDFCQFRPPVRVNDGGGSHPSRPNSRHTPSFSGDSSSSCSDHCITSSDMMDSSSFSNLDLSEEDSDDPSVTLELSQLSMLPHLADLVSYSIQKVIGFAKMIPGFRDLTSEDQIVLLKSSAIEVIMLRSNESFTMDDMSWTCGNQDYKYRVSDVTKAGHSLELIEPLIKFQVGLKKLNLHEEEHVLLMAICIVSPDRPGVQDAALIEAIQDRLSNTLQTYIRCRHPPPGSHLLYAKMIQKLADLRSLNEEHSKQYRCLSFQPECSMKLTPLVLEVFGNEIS

With `Cc1c(C2(c3cc(Br)c(O)c(Br)c3C)OS(=O)(=O)c3ccccc32)cc(Br)c(O)c1Br`, the Potency entry in [1], in [6], in [7] and in [9] was “inactive” in each case. Besides, the outcome in experiment [2], in [5] and in experiment [11] was inactive. The Potency in experiment [3] is 16.9 µM (active); in [4] it was 16.9 µM (active); in [8] it was 37.7 µM (active); in experiment [10] it was 3.74 µM (active).

Consider `O=C(O)CO`, for which the Potency result in experiment [12], in experiment [1], in experiment [3], in experiment [4], in experiment [6] and in experiment [7] was “inactive” each time. Also, the Potency entry in experiment [8], in experiment [9], in [10] and in experiment [15] was “inactive” each time. The compound was called inactive in experiment [13], in [14] and in experiment [11].

Turning to `CCN(Cc1cccc(S(=O)(=O)O)c1)c1ccc(C(=C2C=CC(=[N+](CC)Cc3cccc(S(=O)(=O)O)c3)C=C2)c2ccc(O)cc2S(=O)(=O)[O-])cc1`, the outcome in experiment [13], in experiment [2], in [14], in experiment [5] and in experiment [11] was inactive. Also, the Potency result in experiment [16], in [17] and in experiment [9] was “inactive” in each case. Also, the values for the Potency in experiment [8], in experiment [10] and in [18] were 26.5 µM (active), 10.5 µM (active) and 14.8 µM (active), respectively.

On to `O=C(CCS)OCC(COC(=O)CCS)(COC(=O)CCS)COC(=O)CCS`, for which the Potency entry in [12], in experiment [1], in experiment [3], in experiment [17], in experiment [4] and in [6] was “inactive” throughout. In addition, the Potency entry in experiment [7], in [8], in experiment [10] and in [15] was “inactive” each time. The outcome in experiment [13], in experiment [2], in experiment [14], in experiment [5] and in experiment [11] was inactive. Moreover, the Potency in experiment [9] was 8.71 µM (active).

For `CC1CCCC(=O)C1=O` (stereo not drawn), the Potency result in [12], in [1], in experiment [16], in [3], in [4] and in [6] was “inactive” each time. The Potency result in experiment [7], in experiment [8], in experiment [19], in experiment [10] and in experiment [15] was “inactive” throughout. Moreover, the call in experiment [13], in [14], in experiment [5] and in experiment [11] was inactive.

For the compound `CCCCCCCCCCCSCC(=O)O`, the Potency in experiment [12] was 15.5 µM (active); in experiment [7], 21.9 µM (active). In addition, the Potency result in [4], in experiment [6], in experiment [8], in experiment [9], in [10] and in experiment [15] was “inactive” throughout. The compound was classed as inactive in experiment [11].

Turning to `O=CNNC=O`, the Potency entry in experiment [12], in [1], in [16], in experiment [3], in experiment [4] and in experiment [6] was “inactive” each time. Further, the Potency entry in [7], in experiment [8], in experiment [9], in experiment [10], in experiment [18] and in [15] was “inactive” each time. Further, the compound was classed as inactive in experiment [13], in experiment [14], in [5] and in [11].

With `Cc1cc(CCCOc2c(C)cc(-c3noc(C(F)(F)F)n3)cc2C)on1`, the Potency result in experiment [12], in experiment [1], in experiment [3], in experiment [4], in experiment [6] and in [7] was “inactive” in each case. Moreover, the Potency entry in [8], in experiment [9], in experiment [10], in experiment [18] and in [15] was “inactive” in each case. The outcome in [14] and in experiment [5] was inactive.

Regarding `O=C(O)c1cccc(Oc2ccccc2)c1`, the Potency result in experiment [12], in [1], in experiment [16], in experiment [3], in experiment [4] and in experiment [6] was “inactive” throughout. In addition, the Potency result in experiment [7], in [8], in [9], in experiment [10], in [18] and in experiment [15] was “inactive” each time. Further, the call in experiment [5] and in experiment [11] was inactive.

Values taken from PubChem BioAssay (Tox21).
